Assay [1] in a line: NCI Yeast Anticancer Drug Screen. Data for the rad50 strain (AID 155).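 Further: 0% = growth of vehicle-only cultures of the same strain.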 The following applies: S. cerevisiae rad50 strain growth inhibition, hits give high values. The procedure, abridged:
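DNA repair mutant yeast, compound exposure, growth read-out; inhibition is taken relative to vehicle.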

Assay [2] is described as follows: NCI Yeast Anticancer Drug Screen. Data for the mec2-1 strain (AID 157). The note with it: S. cerevisiae mec2-1 strain, hits give high values. The procedure, abridged:
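Growth inhibition is read against vehicle-treated controls after compound exposure of the mec2-1 yeast strain, which is defective in DNA damage repair or cell cycle control.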

A short description of assay [3]: NCI Yeast Anticancer Drug Screen. Data for the sgs1 mgt1 strain (AID 161).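 Further: 0% = growth of cultures given vehicle only.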 The following applies: S. cerevisiae sgs1 mgt1 strain, hits give high values. The gist of the method: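 Compounds are added to genetically altered yeast, and growth is compared with cultures given vehicle alone to give percent inhibition.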
Assay [4] is described as follows: NCI Yeast Anticancer Drug Screen. Data for the cln2 rad14 strain (AID 165).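 Further: 0% = growth equal to vehicle treated cultures.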 The following applies: S. cerevisiae cln2 rad14 strain, hits give high values. The procedure, abridged:
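Growth inhibition, relative to vehicle-treated controls, is the read-out. The test organism is a yeast strain with defined genetic alterations, cln2 rad14.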

Assay [5] is described as follows: NCI Yeast Anticancer Drug Screen. Data for the bub3 strain (AID 167). The note with it: S. cerevisiae bub3 mutant strain, hits give high values. The gist of the method: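 In this screen, a yeast mutant lacking normal mitotic checkpoint function is challenged with compound. Relative growth versus vehicle gives the inhibition value.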
A short description of assay [6]: NCI Yeast Anticancer Drug Screen. Data for the mlh1 rad18 strain (AID 175). The following applies: S. cerevisiae mlh1 rad18 strain growth inhibition, hits give high values. The gist of the method:
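Cells of a genetically altered yeast strain, deficient in DNA damage repair, were treated with compound. Their growth was then compared with that of vehicle-treated cultures to give inhibition.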

[7] abbreviates: at 5.0 µM (retest, dose inferred, filed as 0.5).
[8] abbreviates: at 50.0 µM (retest, dose inferred, filed as 5.0).

Compounds without any hit were thinned out: in the full panel of roughly 79,000, 15% have a hit. Values without a mark were called inactive. Activity calls are given as the source filed them. No stated cut-off is given here; in the data, active means growth inhibition above about 70%; inactive means the rest.

For `O=C1/C(=C/c2ccc(Cl)cc2)CCC/C1=C\c1ccc(O)c(CN2CCCCC2)c1`, the growth inhibition was 31% in assay [1] (setting [7]); 52% in assay [1] (setting [8]); 2.4% in assay [1] (at 50.0 µM); 2% in assay [2] (setting [7]); 17% in assay [2] (setting [8]); 1.75% in assay [2] (at 50.0 µM). Moreover, the growth inhibition in assay [3] (setting [7]) is 7%; in assay [3] (setting [8]), 20%; in assay [3] (at 50.0 µM), 69%; in assay [4] (setting [7]), 7%; in assay [4] (setting [8]) it was 24%; in assay [4] (at 50.0 µM) it was 51.9%. In addition, the growth inhibition is -48% in assay [5] (setting [7]); 17% in assay [5] (setting [8]); 72.3% (active) in assay [5] (at 50.0 µM); 16% in assay [6] (setting [7]); 20% in assay [6] (setting [8]); 90.6% (active) in assay [6] (at 50.0 µM).
With `O=C1C=CC(=O)c2c(O)c(N3CCN(CCOCCO)CC3)c(Br)c(O)c21`, the growth inhibition was 15% in assay [1] (setting [7]); 96% (active) in assay [1] (setting [8]); 88.3% (active) in assay [1] (at 50.0 µM); 13% in assay [2] (setting [7]); 98% (active) in assay [2] (setting [8]); 88.6% (active) in assay [2] (at 50.0 µM). The growth inhibition in assay [3] (setting [7]) is 18%; in assay [3] (setting [8]), 97% (active); in assay [3] (at 50.0 µM), 89.7% (active); in assay [4] (setting [7]), 17%; in assay [4] (setting [8]) it was 96% (active); in assay [4] (at 50.0 µM), 86.4% (active). In addition, the growth inhibition in assay [5] (setting [7]) was 25%; in assay [5] (setting [8]), 96% (active); in assay [5] (at 50.0 µM), 85.9% (active); in assay [6] (setting [7]) it was 16%; in assay [6] (setting [8]) it was 98% (active); in assay [6] (at 50.0 µM), 86.5% (active).
With `Brc1cccc[n+]1Cc1cc2ccccc2c2ccccc12`, the growth inhibition in assay [1] (setting [7]) was 0%; in assay [1] (setting [8]), 91% (active); in assay [1] (at 50.0 µM), 97.2% (active); in assay [2] (setting [7]) it was 32%; in assay [2] (setting [8]), 74% (active); in assay [2] (at 50.0 µM), 97.5% (active). For the same compound, the growth inhibition was 0% in assay [3] (setting [7]); 88% (active) in assay [3] (setting [8]); 98.6% (active) in assay [3] (at 50.0 µM); -5% in assay [4] (setting [7]); 70% (active) in assay [4] (setting [8]); 94.5% (active) in assay [4] (at 50.0 µM). Also, the growth inhibition was -12% in assay [5] (setting [7]); 91% (active) in assay [5] (setting [8]); 97.5% (active) in assay [5] (at 50.0 µM); 1% in assay [6] (setting [7]); 88% (active) in assay [6] (setting [8]); 97.9% (active) in assay [6] (at 50.0 µM).
As to `CC(=O)Oc1ccc(N2C(=O)C=CC2=O)cc1`, the growth inhibition was 86% (active) in assay [1] (setting [7]); 99% (active) in assay [1] (setting [8]); 98.8% (active) in assay [1] (at 50.0 µM); 81% (active) in assay [2] (setting [7]); 100% (active) in assay [2] (setting [8]); 99.1% (active) in assay [2] (at 50.0 µM). The growth inhibition is 67% in assay [3] (setting [7]); 99% (active) in assay [3] (setting [8]); 52% in assay [3] (at 50.0 µM); 56% in assay [4] (setting [7]); 100% (active) in assay [4] (setting [8]); 54.2% in assay [4] (at 50.0 µM). Further, the growth inhibition in assay [5] (setting [7]) is 87% (active); in assay [5] (setting [8]), 99% (active); in assay [5] (at 50.0 µM) it was 99% (active); in assay [6] (setting [7]), 41%; in assay [6] (setting [8]), 100% (active); in assay [6] (at 50.0 µM), 52.5%.
Consider `COc1ccc(C(c2cc3c(cc2O)OCO3)N2CCCC2)c(OC)c1` (stereo not drawn), for which the growth inhibition is 10% in assay [1] (setting [7]); 96% (active) in assay [1] (setting [8]); 98.5% (active) in assay [1] (at 50.0 µM); 0% in assay [2] (setting [7]); 97% (active) in assay [2] (setting [8]); 98.2% (active) in assay [2] (at 50.0 µM). The growth inhibition in assay [3] (setting [7]) is 0%; in assay [3] (setting [8]), 97% (active); in assay [3] (at 50.0 µM) it was 98.8% (active); in assay [4] (setting [7]), -15%; in assay [4] (setting [8]), 76% (active); in assay [4] (at 50.0 µM), 61.2%. The growth inhibition in assay [5] (setting [7]) is 5%; in assay [5] (setting [8]) it was 99% (active); in assay [5] (at 50.0 µM), 97.8% (active); in assay [6] (setting [7]) it was -3%; in assay [6] (setting [8]), 97% (active); in assay [6] (at 50.0 µM) it was 96% (active).
With `O=C(/C(O)=C(\O)C(=O)N(C1CCCCC1)C1CCCCC1)N(C1CCCCC1)C1CCCCC1`, the growth inhibition was 25% in assay [1] (setting [7]); 93% (active) in assay [1] (setting [8]); 96.9% (active) in assay [1] (at 50.0 µM); -2% in assay [2] (setting [7]); 89% (active) in assay [2] (setting [8]); 98.2% (active) in assay [2] (at 50.0 µM). In addition, the growth inhibition was 20% in assay [3] (setting [7]); 87% (active) in assay [3] (setting [8]); 96.8% (active) in assay [3] (at 50.0 µM); -4% in assay [4] (setting [7]); 66% in assay [4] (setting [8]); 79.7% (active) in assay [4] (at 50.0 µM). Also, the growth inhibition is 4% in assay [5] (setting [7]); 95% (active) in assay [5] (setting [8]); 95.5% (active) in assay [5] (at 50.0 µM); 14% in assay [6] (setting [7]); 86% (active) in assay [6] (setting [8]); 97.8% (active) in assay [6] (at 50.0 µM).

These data come from PubChem BioAssay (NCI).
